Growth data for 20 compounds are collected here from the supplement of paper PMC9262897, “Low-cost anti-mycobacterial drug discovery using engineered E. coli” (Nature Communications, 2022).

Each structure is given as a SMILES string. Where a name gives a salt, the structure may show the parent alone. ± gives the standard deviation of the averaged measurements.

One assay deals with E. coli TESEC Mtb DapB. Kind of assay: growth (OD600 after 10 h); higher = more growth (less inhibition). Conditions: arabinose induction (level): High; compound 0.1 mM; raw OD600 reference: median of DMSO wells […], cell-free background 0.041. On the procedure: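 TESEC E. coli strains in which the native enzyme is deleted and replaced by arabinose-inducible Mtb Asd, DapB, CysH or TrpD, each grown in its selective medium. Strains were screened against the Prestwick library at 0.1 mM and 1% DMSO in 384-well format at low and high arabinose induction. Growth is read as OD600 after 10 h in triplicate.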
Take `COc1ccc([C@@H]2CC(=O)c3c(O)cc(O[C@@H]4O[C@H](CO[C@@H]5O[C@@H](C)[C@H](O)[C@@H](O)[C@H]5O)[C@@H](O)[C@H](O)[C@H]4O)cc3O2)cc1O` [Hesperidin]: the growth was 0.188 ± 0.011.

Turning to `CC(C)NC[C@@H](O)COc1cccc2ccccc12` [(R)-Propranolol hydrochloride], the growth came to 0.193 ± 0.01.

`CCCOc1ccc2[nH]c(NC(=O)OC)nc2c1` [Oxibendazol] displayed a growth of 0.191 ± 0.013.

For `CCCCC[C@H](O)/C=C/[C@H]1[C@H](O)CC(=O)[C@@H]1CCCCCCC(=O)O` [Alprostadil], the growth is 0.154 ± 0.008.

Consider `C=C1/C(=C\C=C2/CCC[C@]3(C)[C@@H]([C@H](C)/C=C/[C@@H](O)C4CC4)CC[C@@H]23)C[C@@H](O)C[C@@H]1O` [Calcipotriene], for which the growth was determined as 0.158 ± 0.078.

Turning to `Nc1nc2[nH]cc(CCc3ccc(C(=O)N[C@@H](CCC(=O)O)C(=O)O)cc3)c2c(=O)[nH]1` [Pemetrexed disodium], the growth is 0.19 ± 0.019.

As to `CC(C)C[C@H](NC(=O)[C@@H](O)[C@H](N)Cc1ccccc1)C(=O)O` [Ubenimex], the growth worked out at 0.192 ± 0.017.

Regarding `OCCN1CCN(CC/C=C2/c3ccccc3Sc3ccc(Cl)cc32)CC1` [Zuclopenthixol dihydrochloride], the growth stood at 0.179 ± 0.029.

The compound `CCN(CC)CC#CCOC(=O)C(O)(c1ccccc1)C1CCCCC1` (stereo not given) [Oxybutynin chloride] yielded a growth of 0.159 ± 0.0078.

The compound `CS(=O)(=O)c1ccc([C@@H](O)[C@@H](CF)NC(=O)C(Cl)Cl)cc1` [Florfenicol] came in with a growth of 0.0485 ± 0.0014.

Compound `CCCCc1cc2ccccc2c(OCCN(C)C)n1` [Dimethisoquin hydrochloride] showed a growth of 0.167 ± 0.014.

`COc1cc(C)c(/C=C/C(C)=C/C=C/C(C)=C/C(=O)O)c(C)c1C` [Acitretin] registered a growth of 0.153 ± 0.0019.

Compound `C=C[C@H]1CN2CC[C@H]1C[C@@H]2[C@@H](O)c1ccnc2ccc(OC)cc12` [Quinidine hydrochloride monohydrate] registered a growth of 0.198 ± 0.0064.

Consider `Cc1ncc([N+](=O)[O-])n1CC(C)O` (stereo not given) [Secnidazole], for which the growth was determined as 0.2001 ± 0.001.

In turn, `N[C@@H](Cc1ccc(O)c(O)c1)C(=O)O` [Levodopa] came in with a growth of 0.195 ± 0.0078.

In turn, `Cn1c(=O)c2nc[nH]c2n(C)c1=O` [Theophylline monohydrate] returned a growth of 0.197 ± 0.014.

Take `N=C(N)NC(=N)NCCc1ccccc1` [Phenformin hydrochloride]: the growth turned out to be 0.203 ± 0.0056.

In turn, `CCOC(=O)n1ccn(C)c1=S` [Carbimazole] returned a growth of 0.216 ± 0.011.

`O=C(CCCN1CC=C(n2c(=O)[nH]c3ccccc32)CC1)c1ccc(F)cc1` [Droperidol] had a growth of 0.184 ± 0.015.

On to `CC(C)[N+](C)(CCOC(=O)C1c2ccccc2Oc2ccccc21)C(C)C` [Propantheline bromide], for which the growth was 0.156 ± 0.011.

The same assay, now with this note: arabinose induction (level): Low; compound 0.1 mM; raw OD600 reference: median of DMSO wells 0.227, cell-free background 0.041.
In the case of `COc1ccc([C@@H]2CC(=O)c3c(O)cc(O[C@@H]4O[C@H](CO[C@@H]5O[C@@H](C)[C@H](O)[C@@H](O)[C@H]5O)[C@@H](O)[C@H](O)[C@H]4O)cc3O2)cc1O` [Hesperidin], the growth turned out to be 0.251 ± 0.034.

In turn, `CC(C)NC[C@@H](O)COc1cccc2ccccc12` [(R)-Propranolol hydrochloride] displayed a growth of 0.212 ± 0.027.

For the compound `CCCOc1ccc2[nH]c(NC(=O)OC)nc2c1` [Oxibendazol], the growth stood at 0.219 ± 0.027.

In turn, `CCCCC[C@H](O)/C=C/[C@H]1[C@H](O)CC(=O)[C@@H]1CCCCCCC(=O)O` [Alprostadil] registered a growth of 0.177 ± 0.032.

On to `C=C1/C(=C\C=C2/CCC[C@]3(C)[C@@H]([C@H](C)/C=C/[C@@H](O)C4CC4)CC[C@@H]23)C[C@@H](O)C[C@@H]1O` [Calcipotriene], for which the growth is 0.0652 ± 0.0025.

`Nc1nc2[nH]cc(CCc3ccc(C(=O)N[C@@H](CCC(=O)O)C(=O)O)cc3)c2c(=O)[nH]1` [Pemetrexed disodium] registered a growth of 0.231 ± 0.013.

As to `CC(C)C[C@H](NC(=O)[C@@H](O)[C@H](N)Cc1ccccc1)C(=O)O` [Ubenimex], the growth is 0.229 ± 0.015.

`OCCN1CCN(CC/C=C2/c3ccccc3Sc3ccc(Cl)cc32)CC1` [Zuclopenthixol dihydrochloride] had a growth of 0.186 ± 0.038.

Compound `CCN(CC)CC#CCOC(=O)C(O)(c1ccccc1)C1CCCCC1` (stereo not given) [Oxybutynin chloride] showed a growth of 0.172 ± 0.034.

Regarding `CS(=O)(=O)c1ccc([C@@H](O)[C@@H](CF)NC(=O)C(Cl)Cl)cc1` [Florfenicol], the growth came out at 0.0488 ± 0.001.

`CCCCc1cc2ccccc2c(OCCN(C)C)n1` [Dimethisoquin hydrochloride] had a growth of 0.184 ± 0.012.

Consider `COc1cc(C)c(/C=C/C(C)=C/C=C/C(C)=C/C(=O)O)c(C)c1C` [Acitretin], for which the growth worked out at 0.1772 ± 0.00061.

With `C=C[C@H]1CN2CC[C@H]1C[C@@H]2[C@@H](O)c1ccnc2ccc(OC)cc12` [Quinidine hydrochloride monohydrate], the growth stood at 0.229 ± 0.034.

Consider `Cc1ncc([N+](=O)[O-])n1CC(C)O` (stereo not given) [Secnidazole], for which the growth turned out to be 0.216 ± 0.024.

Consider `N[C@@H](Cc1ccc(O)c(O)c1)C(=O)O` [Levodopa], for which the growth came to 0.209 ± 0.013.

`Cn1c(=O)c2nc[nH]c2n(C)c1=O` [Theophylline monohydrate]: the growth is 0.241 ± 0.044.

Compound `N=C(N)NC(=N)NCCc1ccccc1` [Phenformin hydrochloride] came in with a growth of 0.211 ± 0.012.

As for `CCOC(=O)n1ccn(C)c1=S` [Carbimazole], the growth stood at 0.239 ± 0.025.

`O=C(CCCN1CC=C(n2c(=O)[nH]c3ccccc32)CC1)c1ccc(F)cc1` [Droperidol] had a growth of 0.206 ± 0.029.

Turning to `CC(C)[N+](C)(CCOC(=O)C1c2ccccc2Oc2ccccc21)C(C)C` [Propantheline bromide], the growth was found to be 0.17 ± 0.0089.
